Measurements as given in PubChem BioAssay (NCI).
This is part of a sample that, as a whole, favours compounds with a hit. Of some 79,000 tested, about 15% had one in any assay. The source made the active and inactive calls. No stated cut-off is given here; in the data, active means growth inhibition above about 70%; inactive means the rest.

Key:
[1] = NCI Yeast Anticancer Drug Screen. Data for the rad52 strain (AID 147);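 further: 0% = growth of vehicle-treated control cultures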; conditions: S. cerevisiae rad52 mutant growth inhibition, hits give high values
Method in brief: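 Screen used a yeast mutant impaired in DNA repair. After compound exposure, growth was measured. Values reflect inhibition compared with vehicle-treated cells.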

[2] = NCI Yeast Anticancer Drug Screen. Data for the rad50EPP+ strain (AID 151);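 further: 0% = growth of vehicle-treated control cultures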; conditions: S. cerevisiae rad50 mutant strain, hits give high values
Method in brief: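 Exposing the rad50EPP+ strain to each compound, growth was compared with vehicle-only cultures to give inhibition.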

[3] = NCI Yeast Anticancer Drug Screen. Data for the mgt1 strain (AID 153); conditions: S. cerevisiae mgt1 mutant growth inhibition, hits give high values
Method in brief: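 Genetically defined yeast (mgt1) treated with compound; inhibition of growth expressed against vehicle-treated controls.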

[4] = NCI Yeast Anticancer Drug Screen. Data for the rad50 strain (AID 155);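 further: 0% = growth of vehicle-only cultures of the same strain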; conditions: S. cerevisiae rad50 strain growth inhibition, hits give high values
Method in brief: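 Readout: growth inhibition relative to vehicle-treated cultures. Compound exposure was carried out in a genetically defined yeast strain deficient in DNA damage repair.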

[5] = NCI Yeast Anticancer Drug Screen. Data for the mec2-1 strain (AID 157); conditions: S. cerevisiae mec2-1 strain, hits give high values
Method in brief: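 Readout is yeast growth inhibition, normalised to vehicle-treated controls, in the mec2-1 strain exposed to compound.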

[6] = NCI Yeast Anticancer Drug Screen. Data for the rad14 strain (AID 159);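 further: 0% = growth of vehicle-treated control cultures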; conditions: S. cerevisiae rad14 strain growth inhibition, hits give high values
Method in brief: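 Growth inhibition vs vehicle controls; genetically altered yeast strain (DNA damage repair defect) treated with test compounds.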

[7] = NCI Yeast Anticancer Drug Screen. Data for the sgs1 mgt1 strain (AID 161);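 further: 0% = growth of cultures given vehicle only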; conditions: S. cerevisiae sgs1 mgt1 strain, hits give high values
Method in brief: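 This yeast growth screen uses a strain with defined DNA-repair lesions; compound-treated growth is compared with vehicle-treated growth.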

[8] = NCI Yeast Anticancer Drug Screen. Data for the CLN2oe strain (AID 163);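 further: 0% = growth of vehicle-only control cultures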; conditions: S. cerevisiae CLN2oe strain, hits give high values
Method in brief: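 Values reflect how much compound exposure reduced yeast growth, referenced to vehicle-exposed cells. Assay organism is a strain with a defined genetic change affecting cell-cycle control.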

[9] = NCI Yeast Anticancer Drug Screen. Data for the cln2 rad14 strain (AID 165);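 further: 0% = growth equal to vehicle treated cultures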; conditions: S. cerevisiae cln2 rad14 strain, hits give high values
Method in brief: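 Relative to vehicle controls, growth inhibition of compound-treated cln2 rad14 yeast was recorded.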

[10] = NCI Yeast Anticancer Drug Screen. Data for the bub3 strain (AID 167); conditions: S. cerevisiae bub3 mutant strain, hits give high values
Method in brief: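 Readout: yeast growth inhibition, expressed relative to vehicle-only wells. The test organism is a mutant strain from a panel with lesions in DNA repair or checkpoint genes.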

[11] = NCI Yeast Anticancer Drug Screen. Data for the wt2 strain (AID 169);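 further: 0% = growth of vehicle-treated yeast cultures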; conditions: S. cerevisiae wt2 strain growth inhibition, hits give high values
Method in brief: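 Values express reduction in yeast growth under compound treatment, referenced to vehicle-treated cells.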

[12] = NCI Yeast Anticancer Drug Screen. Data for the mlh1 strain (AID 171);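 further: 0% = growth of vehicle-treated control cultures of the same strain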; conditions: S. cerevisiae mlh1 strain growth inhibition, hits give high values
Method in brief: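 Steps: expose the defined-mutant yeast strain to compound; expose a parallel culture to vehicle; measure growth; express compound effect as inhibition relative to the vehicle culture.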

[13] = NCI Yeast Anticancer Drug Screen. Data for the sgs1 strain (AID 173);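 further: 0% = growth of vehicle-only control cultures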; conditions: S. cerevisiae sgs1 mutant, hits give high values
Method in brief: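 Treat defined-mutant yeast with compound; measure growth; calculate inhibition relative to vehicle-treated cells.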

[14] = NCI Yeast Anticancer Drug Screen. Data for the mlh1 rad18 strain (AID 175); conditions: S. cerevisiae mlh1 rad18 strain growth inhibition, hits give high values
Method in brief: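 Test agents were incubated with a yeast strain of defined genotype (DNA damage repair defect). Inhibition of growth was derived by comparison with vehicle-exposed cultures.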

[15] = NCI Yeast Anticancer Drug Screen. Data for the rad18 strain (AID 177); conditions: S. cerevisiae rad18 mutant growth inhibition, hits give high values
Method in brief: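 A genetically defined yeast mutant impaired in DNA damage repair was treated with test compounds, then its growth was measured against cultures receiving vehicle alone.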

[16] = at 5.0 µM (retest, dose inferred, filed as 0.5)
[17] = at 50.0 µM (retest, dose inferred, filed as 5.0)

Measured: growth inhibition

N#Cc1ccc(C2NN=CC23C(=O)c2ccccc2OC3c2ccccc2)cc1 (stereo not drawn)
active: [4]; at 50.0 µM 73.3% | [5]; [17] 85% | [5]; at 50.0 µM 77% | [7]; [17] 93% | [7]; at 50.0 µM 77.5%
inactive: [1]; at 1.2 µM 2% | [1]; at 3.7 µM 5% | [1]; at 11.0 µM 4% | [1]; at 33.0 µM 3% | [1]; at 100.0 µM 5% | [2]; at 1.2 µM -2% | [2]; at 3.7 µM 0% | [2]; at 11.0 µM -1% | [2]; at 33.0 µM -3% | [2]; at 100.0 µM 3% | [3]; at 1.2 µM -4% | [3]; at 3.7 µM -2% | [3]; at 11.0 µM 5% | [3]; at 33.0 µM -3% | [3]; at 100.0 µM 2% | [4]; at 1.2 µM 2% | [4]; at 3.7 µM 4% | [4]; [16] 10% | [4]; at 11.0 µM -6% | [4]; at 33.0 µM 5% | [4]; [17] 66% | [4]; at 100.0 µM 3% | [5]; at 1.2 µM 2% | [5]; at 3.7 µM -2% | [5]; [16] -19% | [5]; at 11.0 µM -3% | [5]; at 33.0 µM -4% | [5]; at 100.0 µM 1% | [6]; at 1.2 µM 0% | [6]; at 3.7 µM 1% | [6]; at 11.0 µM 5% | [6]; at 33.0 µM 3% | [6]; at 100.0 µM 3% | [7]; [16] -22% | [8]; at 1.2 µM -2% | [8]; at 3.7 µM 2% | [8]; at 11.0 µM 5% | [8]; at 33.0 µM -1% | [8]; at 100.0 µM 5% | [9]; [16] -16% | [9]; [17] 38% | [9]; at 50.0 µM 61% | [10]; at 1.2 µM -7% | [10]; at 3.7 µM 0% | [10]; [16] -28% | [10]; at 11.0 µM 7% | [10]; at 33.0 µM -2% | [10]; [17] 16% | [10]; at 50.0 µM 64% | [10]; at 100.0 µM 0% | [11]; at 1.2 µM 0% | [11]; at 3.7 µM 0% | [11]; at 11.0 µM 2% | [11]; at 33.0 µM 1% | [11]; at 100.0 µM 3% | [12]; at 1.2 µM 0% | [12]; at 3.7 µM -5% | [12]; at 11.0 µM 0% | [12]; at 33.0 µM -2% | [12]; at 100.0 µM 4% | [13]; at 1.2 µM 0% | [13]; at 3.7 µM -4% | [13]; at 11.0 µM -3% | [13]; at 33.0 µM -3% | [13]; at 100.0 µM -1% | [14]; [16] -14% | [14]; [17] 60% | [14]; at 50.0 µM 56.4% | [15]; at 1.2 µM -3% | [15]; at 3.7 µM -4% | [15]; at 11.0 µM -3% | [15]; at 33.0 µM -16% | [15]; at 100.0 µM -1%
